Measurements: the supplement of paper PMC11732987, “Enantioselective OTUD7B fragment discovery through chemoproteomics screening and high-throughput optimisation” (Communications Chemistry, 2025)

Experiments:
Test in all cases: log2 ratio of Biotin-Ahx-Ub-VS probe labelling (fragment/DMSO); higher = less target engagement (more negative = stronger competition), active = hit call of the paper (q ≤ 0.05, log2 ratio ≤ -1)
Details in all cases: compound concentration: 200 uM; treatment time: 3 h
[1] = molecular target: USP34 (UniProt Q70CQ2)
USP34, sequence (Q70CQ2 whole entry, the tested form may be a part): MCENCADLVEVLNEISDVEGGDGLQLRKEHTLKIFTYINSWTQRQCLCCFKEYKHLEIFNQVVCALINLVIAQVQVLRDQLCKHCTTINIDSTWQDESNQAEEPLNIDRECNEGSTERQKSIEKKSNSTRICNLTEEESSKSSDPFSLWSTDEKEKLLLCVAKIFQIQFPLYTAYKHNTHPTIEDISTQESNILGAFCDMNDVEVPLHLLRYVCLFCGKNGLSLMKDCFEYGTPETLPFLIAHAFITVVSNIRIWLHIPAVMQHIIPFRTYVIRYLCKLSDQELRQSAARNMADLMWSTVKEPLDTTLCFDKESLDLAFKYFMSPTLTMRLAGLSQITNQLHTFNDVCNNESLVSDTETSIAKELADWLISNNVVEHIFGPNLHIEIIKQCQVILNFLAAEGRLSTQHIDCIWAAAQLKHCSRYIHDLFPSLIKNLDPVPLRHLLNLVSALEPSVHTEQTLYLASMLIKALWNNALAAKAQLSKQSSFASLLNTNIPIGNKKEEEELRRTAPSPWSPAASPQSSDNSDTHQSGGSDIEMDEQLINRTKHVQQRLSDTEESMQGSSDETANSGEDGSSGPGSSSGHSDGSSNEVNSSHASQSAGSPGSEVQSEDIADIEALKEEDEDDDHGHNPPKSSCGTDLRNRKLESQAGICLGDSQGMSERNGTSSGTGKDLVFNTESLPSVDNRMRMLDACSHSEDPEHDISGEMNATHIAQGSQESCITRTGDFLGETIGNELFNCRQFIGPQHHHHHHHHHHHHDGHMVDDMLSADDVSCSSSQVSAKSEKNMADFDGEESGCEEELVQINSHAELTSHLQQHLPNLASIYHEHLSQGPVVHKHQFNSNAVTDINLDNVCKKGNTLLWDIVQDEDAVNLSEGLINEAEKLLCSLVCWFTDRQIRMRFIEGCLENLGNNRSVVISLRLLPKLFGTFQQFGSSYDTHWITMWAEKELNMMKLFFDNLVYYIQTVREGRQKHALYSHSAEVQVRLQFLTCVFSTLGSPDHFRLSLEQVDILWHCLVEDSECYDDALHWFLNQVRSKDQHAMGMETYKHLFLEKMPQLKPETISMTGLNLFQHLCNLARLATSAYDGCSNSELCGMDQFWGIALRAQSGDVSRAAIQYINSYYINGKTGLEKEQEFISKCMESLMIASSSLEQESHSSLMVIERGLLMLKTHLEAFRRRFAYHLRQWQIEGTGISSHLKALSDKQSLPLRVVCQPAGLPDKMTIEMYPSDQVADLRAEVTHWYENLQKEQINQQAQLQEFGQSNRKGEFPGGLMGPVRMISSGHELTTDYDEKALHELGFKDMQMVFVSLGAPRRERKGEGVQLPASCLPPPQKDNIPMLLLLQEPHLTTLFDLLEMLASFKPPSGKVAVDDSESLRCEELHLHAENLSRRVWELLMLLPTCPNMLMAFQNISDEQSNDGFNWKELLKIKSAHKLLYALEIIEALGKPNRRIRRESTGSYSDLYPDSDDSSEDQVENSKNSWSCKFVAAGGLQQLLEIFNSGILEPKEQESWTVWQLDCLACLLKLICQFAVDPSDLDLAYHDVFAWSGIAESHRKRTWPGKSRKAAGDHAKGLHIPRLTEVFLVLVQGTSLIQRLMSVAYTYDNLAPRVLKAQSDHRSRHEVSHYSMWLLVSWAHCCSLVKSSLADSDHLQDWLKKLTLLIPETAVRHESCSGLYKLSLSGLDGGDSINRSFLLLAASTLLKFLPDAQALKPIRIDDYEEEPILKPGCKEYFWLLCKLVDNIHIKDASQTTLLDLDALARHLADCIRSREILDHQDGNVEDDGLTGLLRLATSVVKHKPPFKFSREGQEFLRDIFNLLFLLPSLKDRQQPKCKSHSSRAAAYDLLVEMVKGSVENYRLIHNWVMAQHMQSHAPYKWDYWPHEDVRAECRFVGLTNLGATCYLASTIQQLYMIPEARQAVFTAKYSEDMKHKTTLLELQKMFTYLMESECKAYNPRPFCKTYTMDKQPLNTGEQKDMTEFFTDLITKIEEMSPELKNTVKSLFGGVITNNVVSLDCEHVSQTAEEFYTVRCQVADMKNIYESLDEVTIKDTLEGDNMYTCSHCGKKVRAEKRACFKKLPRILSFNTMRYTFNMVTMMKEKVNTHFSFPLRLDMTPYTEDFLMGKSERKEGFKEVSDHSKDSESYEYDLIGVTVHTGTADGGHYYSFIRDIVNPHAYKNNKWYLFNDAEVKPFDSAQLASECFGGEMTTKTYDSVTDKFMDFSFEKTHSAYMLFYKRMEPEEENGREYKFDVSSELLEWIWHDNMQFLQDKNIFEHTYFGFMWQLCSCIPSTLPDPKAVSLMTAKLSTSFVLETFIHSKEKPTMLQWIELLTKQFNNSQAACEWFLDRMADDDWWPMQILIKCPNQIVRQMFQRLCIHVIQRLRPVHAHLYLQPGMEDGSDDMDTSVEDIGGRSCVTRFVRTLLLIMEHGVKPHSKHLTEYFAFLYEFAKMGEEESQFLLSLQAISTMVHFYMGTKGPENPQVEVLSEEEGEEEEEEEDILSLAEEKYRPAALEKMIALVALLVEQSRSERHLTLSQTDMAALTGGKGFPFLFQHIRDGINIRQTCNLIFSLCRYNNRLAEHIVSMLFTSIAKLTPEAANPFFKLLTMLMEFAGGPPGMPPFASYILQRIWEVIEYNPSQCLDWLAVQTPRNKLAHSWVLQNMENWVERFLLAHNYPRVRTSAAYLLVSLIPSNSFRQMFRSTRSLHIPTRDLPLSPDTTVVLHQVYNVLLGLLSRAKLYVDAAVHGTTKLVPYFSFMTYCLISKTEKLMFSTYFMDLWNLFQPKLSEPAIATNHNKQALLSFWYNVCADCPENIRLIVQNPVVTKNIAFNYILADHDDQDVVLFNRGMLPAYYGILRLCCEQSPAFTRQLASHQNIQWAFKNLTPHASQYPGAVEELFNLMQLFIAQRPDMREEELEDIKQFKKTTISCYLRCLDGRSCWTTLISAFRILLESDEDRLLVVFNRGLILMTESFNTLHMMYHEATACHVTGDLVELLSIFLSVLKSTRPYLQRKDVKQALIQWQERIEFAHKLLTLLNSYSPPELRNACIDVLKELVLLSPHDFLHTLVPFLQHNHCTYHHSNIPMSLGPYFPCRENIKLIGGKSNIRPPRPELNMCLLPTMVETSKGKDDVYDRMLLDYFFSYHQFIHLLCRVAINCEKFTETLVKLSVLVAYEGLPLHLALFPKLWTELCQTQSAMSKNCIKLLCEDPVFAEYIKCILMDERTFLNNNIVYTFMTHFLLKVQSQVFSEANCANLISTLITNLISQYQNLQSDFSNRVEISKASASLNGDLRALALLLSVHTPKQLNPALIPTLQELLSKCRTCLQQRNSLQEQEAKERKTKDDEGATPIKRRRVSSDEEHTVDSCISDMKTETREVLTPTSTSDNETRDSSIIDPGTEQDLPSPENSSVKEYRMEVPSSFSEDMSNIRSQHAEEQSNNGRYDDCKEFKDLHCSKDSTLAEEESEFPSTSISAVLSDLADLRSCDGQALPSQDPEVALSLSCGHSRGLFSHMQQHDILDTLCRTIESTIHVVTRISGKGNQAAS
Summary of the method: (§1)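 Fragment (200 µM) or vehicle was incubated for 3 h with triplicate HEK293T lysate samples of 495 µg, which were then treated with Biotin-Ahx-Ub-VS at 0.5 µM final for 1 h. Labelled DUBs were enriched on NeutrAvidin, digested with LysC and trypsin, and analysed by diaPASEF LC-MS/MS. Values are average log2 fragment/vehicle ratios from an unpaired t-test on global-median-normalised Spectronaut label-free quantities, using proteins with ≥2 unique peptides.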

[2] = molecular target: T1, USP36 (UniProt Q9P275)
T1 sequence (whole entry): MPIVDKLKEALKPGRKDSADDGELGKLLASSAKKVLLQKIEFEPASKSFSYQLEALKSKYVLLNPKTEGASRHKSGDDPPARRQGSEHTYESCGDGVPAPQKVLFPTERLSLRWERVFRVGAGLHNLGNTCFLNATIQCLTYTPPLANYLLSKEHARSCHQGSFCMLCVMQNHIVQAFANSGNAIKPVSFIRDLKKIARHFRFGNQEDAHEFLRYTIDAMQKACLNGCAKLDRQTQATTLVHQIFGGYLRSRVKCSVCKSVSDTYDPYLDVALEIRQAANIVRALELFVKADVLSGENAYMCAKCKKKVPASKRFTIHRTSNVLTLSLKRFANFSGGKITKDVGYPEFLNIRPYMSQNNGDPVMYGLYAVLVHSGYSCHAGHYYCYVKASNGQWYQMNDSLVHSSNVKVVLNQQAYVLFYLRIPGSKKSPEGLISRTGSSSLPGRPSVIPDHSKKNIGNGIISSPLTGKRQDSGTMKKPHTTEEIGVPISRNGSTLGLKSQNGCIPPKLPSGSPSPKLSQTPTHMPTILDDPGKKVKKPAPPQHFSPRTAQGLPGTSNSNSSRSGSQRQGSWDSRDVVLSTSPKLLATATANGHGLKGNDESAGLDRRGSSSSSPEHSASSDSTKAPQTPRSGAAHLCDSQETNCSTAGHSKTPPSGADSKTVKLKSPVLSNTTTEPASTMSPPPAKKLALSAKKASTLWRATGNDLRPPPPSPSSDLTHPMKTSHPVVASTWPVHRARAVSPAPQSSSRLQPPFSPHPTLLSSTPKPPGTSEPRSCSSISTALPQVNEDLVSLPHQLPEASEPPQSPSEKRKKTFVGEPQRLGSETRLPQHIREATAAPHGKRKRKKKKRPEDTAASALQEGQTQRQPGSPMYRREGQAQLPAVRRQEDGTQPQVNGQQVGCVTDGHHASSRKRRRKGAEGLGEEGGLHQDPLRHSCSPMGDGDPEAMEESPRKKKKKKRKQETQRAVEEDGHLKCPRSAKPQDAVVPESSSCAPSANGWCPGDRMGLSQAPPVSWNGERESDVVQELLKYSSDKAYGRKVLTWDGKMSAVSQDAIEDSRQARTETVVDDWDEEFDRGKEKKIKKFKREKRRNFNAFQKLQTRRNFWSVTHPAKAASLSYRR
Summary of the method: as §1

[3] = molecular target: T2, USP38 (UniProt Q8NB14)
T2 sequence (whole entry): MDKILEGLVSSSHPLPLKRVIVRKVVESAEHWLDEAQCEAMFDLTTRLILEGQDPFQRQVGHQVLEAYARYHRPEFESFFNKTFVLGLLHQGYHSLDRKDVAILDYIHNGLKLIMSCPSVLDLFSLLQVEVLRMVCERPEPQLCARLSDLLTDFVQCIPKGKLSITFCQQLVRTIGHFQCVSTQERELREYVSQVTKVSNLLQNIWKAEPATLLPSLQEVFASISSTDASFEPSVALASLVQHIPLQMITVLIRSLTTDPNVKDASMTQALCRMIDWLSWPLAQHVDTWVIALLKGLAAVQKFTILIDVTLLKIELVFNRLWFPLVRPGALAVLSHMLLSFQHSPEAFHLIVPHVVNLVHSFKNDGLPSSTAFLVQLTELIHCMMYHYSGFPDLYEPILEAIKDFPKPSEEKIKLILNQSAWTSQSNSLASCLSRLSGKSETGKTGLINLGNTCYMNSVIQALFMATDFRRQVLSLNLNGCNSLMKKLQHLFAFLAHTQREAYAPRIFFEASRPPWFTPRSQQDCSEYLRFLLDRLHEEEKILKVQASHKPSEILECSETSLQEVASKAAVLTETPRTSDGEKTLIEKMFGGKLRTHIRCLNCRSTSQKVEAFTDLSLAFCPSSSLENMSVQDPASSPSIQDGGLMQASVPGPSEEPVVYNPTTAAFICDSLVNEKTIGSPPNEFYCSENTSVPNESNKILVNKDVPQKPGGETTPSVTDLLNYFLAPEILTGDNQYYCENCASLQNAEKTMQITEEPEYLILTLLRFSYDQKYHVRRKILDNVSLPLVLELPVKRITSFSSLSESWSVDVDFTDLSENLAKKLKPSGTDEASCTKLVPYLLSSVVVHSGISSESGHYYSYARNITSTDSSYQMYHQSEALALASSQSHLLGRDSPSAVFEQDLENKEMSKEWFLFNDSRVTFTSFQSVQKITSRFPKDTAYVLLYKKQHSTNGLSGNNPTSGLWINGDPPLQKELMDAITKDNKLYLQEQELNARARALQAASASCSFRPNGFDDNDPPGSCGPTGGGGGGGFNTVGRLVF
Summary of the method: as §1

[4] = molecular target: T3, USP39 (UniProt Q53GS9)
T3 sequence (whole entry): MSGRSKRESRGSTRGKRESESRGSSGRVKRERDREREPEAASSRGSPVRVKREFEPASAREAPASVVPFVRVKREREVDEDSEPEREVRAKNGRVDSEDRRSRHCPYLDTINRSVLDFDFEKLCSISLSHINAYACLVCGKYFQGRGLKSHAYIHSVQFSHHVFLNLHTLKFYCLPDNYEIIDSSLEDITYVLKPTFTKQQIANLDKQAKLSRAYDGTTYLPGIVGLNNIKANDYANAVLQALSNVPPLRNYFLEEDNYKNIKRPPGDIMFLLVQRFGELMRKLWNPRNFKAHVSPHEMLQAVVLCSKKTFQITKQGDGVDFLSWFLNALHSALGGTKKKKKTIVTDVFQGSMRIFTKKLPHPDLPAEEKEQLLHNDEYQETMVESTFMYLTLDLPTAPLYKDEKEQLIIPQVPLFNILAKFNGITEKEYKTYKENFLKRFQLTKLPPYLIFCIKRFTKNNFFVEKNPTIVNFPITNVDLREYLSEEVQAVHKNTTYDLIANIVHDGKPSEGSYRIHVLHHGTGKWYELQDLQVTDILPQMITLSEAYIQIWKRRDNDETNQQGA
Summary of the method: as §1

[5] = molecular target: T4, USP4 (UniProt Q13107)
T4 sequence (whole entry): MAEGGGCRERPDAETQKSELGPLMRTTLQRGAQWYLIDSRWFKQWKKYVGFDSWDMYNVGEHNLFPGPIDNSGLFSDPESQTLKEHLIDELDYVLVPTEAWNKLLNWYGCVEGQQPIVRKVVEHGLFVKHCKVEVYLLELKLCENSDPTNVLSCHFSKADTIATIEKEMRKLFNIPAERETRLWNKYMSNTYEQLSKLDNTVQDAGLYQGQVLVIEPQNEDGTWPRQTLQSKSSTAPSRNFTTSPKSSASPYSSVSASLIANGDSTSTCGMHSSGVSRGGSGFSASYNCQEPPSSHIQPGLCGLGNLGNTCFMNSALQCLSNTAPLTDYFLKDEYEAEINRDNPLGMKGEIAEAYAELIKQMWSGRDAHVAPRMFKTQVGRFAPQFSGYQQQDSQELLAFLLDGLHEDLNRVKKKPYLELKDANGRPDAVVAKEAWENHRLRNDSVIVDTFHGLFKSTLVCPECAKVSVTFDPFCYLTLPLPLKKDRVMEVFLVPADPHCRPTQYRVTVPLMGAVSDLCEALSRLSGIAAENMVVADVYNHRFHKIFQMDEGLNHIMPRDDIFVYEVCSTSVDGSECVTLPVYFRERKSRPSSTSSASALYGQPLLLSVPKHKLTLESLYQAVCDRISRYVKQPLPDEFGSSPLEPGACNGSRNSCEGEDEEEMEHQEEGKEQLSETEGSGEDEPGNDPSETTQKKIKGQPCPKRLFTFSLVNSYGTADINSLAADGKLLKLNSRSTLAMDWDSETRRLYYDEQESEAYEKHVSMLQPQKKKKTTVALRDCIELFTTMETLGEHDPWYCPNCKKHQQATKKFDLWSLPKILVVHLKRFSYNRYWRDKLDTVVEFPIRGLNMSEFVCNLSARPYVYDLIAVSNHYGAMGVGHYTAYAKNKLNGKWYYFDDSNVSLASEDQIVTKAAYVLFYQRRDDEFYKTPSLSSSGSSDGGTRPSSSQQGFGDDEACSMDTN
Summary of the method: as §1

Measured: log2 ratio of Biotin-Ahx-Ub-VS probe labelling

Cc1ccccc1CN(C)C(=O)CCl
inactive: [1] -0.547 | [2] -0.347 | [3] -0.741 | [4] -0.049 | [5] -0.831
